Shown are actives, neighbours in structure and some others; about 1.7% of the full set was active somewhere.
MOR-DOR ag-1 – agonists of human mu-delta opioid receptor heterodimerization; cells, OPRM1-OPRD1 heterodimerization, luminescence; activation, % at 9.3 µM; 340,000 tested, 0.3% active; AID 504326;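 note: 0% = vehicle-treated cells and 100% = reference agonist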
Target sequence (P35372 whole entry, looked up): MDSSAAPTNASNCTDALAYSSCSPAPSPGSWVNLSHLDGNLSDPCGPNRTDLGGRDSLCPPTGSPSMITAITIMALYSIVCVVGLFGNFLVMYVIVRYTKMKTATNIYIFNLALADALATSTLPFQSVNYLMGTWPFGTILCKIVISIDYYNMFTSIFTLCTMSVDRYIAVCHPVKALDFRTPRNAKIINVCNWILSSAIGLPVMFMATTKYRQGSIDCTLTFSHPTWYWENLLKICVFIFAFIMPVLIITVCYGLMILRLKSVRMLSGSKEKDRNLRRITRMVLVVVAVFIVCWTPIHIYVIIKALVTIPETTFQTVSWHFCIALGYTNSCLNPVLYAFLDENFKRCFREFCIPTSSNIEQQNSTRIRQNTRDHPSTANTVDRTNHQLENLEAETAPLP
Target sequence (P41143 whole entry, looked up): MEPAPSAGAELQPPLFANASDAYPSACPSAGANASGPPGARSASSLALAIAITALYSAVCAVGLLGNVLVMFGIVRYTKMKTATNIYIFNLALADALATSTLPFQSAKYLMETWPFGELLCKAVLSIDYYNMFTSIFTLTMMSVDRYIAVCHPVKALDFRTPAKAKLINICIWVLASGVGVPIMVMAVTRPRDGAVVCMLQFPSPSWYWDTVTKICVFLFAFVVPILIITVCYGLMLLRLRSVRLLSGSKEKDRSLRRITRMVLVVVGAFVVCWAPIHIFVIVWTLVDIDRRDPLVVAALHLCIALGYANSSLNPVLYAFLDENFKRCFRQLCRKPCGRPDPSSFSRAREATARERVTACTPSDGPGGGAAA
V-ATPase pHluor – yeast V-ATPase proton transport regulation by pHLuorin | response, % at 10 µM | 350,000 tested, 0.37% active | S. cerevisiae, pHLuorin cytosolic pH fluorescence; in the data active = response mostly above about 7.3%, no sharp cut-off; inactive = mostly below about 5.4%; note: actives read high
OPRM1-OPRD1 inv – inverse agonists of human mu-delta opioid receptor heterodimerization; P35372+P41143; cell-based MOR-DOR heterodimer luminescence, inverse agonism; inhibition, % at 9.3 µM; 340,000 tested, 0.21% active; in the data active = inhibition above about 22%, passing the limit was not always enough;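 note: 0% = cells with DMSO and 100% = wells without cells with DMSO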
HTR5A inv ctr – HTR5A inverse agonism, opioid heterodimer counter-screen | P47898 | 340,000 tested, 0.083% active | inhibition, % at 9.3 µM | HTR5A cell line, luminescence; in the data active = inhibition mostly above about 23%, no sharp cut-off; inactive = mostly below about 18%;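 note: 0% = cells with DMSO and 100% = no-cell wells with DMSO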
HTR5A ag ctr – HTR5A agonism, opioid heterodimer counter-screen; P47898; HTR5A agonist assay, luminescence, cell-based; AID 504692; 340,000 tested, 0.61% active; activation, % at 9.3 µM; in the data active = activation mostly above about 9.5%, no sharp cut-off; inactive = mostly below about 7.6%;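 note: 0% = cells with vehicle only and 100% = reference agonist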
MIN6 prolif – induces beta-cell replication in MIN6 cells. MIN6 cells proliferation, ATPlite luminescence, 48 h; cells starved in 0.2% serum; 100% = growth in 10% serum. proliferation, % at 10 µM. 330,000 tested, 0.29% active. AID 2380;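 active = compounds whose signal lies at least 3.5 SD above the mean of all wells on their plate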;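 note: 0% = DMSO-treated cells in low-serum medium and 100% = 10% serum control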
MOR-DOR ag-2 – opioid heterodimer agonism, HTR5A counter-screen; AID 504913; 800 tested, 13% active; activation, % at 9.3 µM; shares compounds with HTR5A ag ctr; U2OS counter-screen cells, complementation luminescence, 3 h
HTR5A ag confirm – HTR5A (human) agonism, confirmation. shares compounds with HTR5A ag ctr. HTR5A agonist cell assay, luminescence. activation, % at 9.3 µM. 800 tested, 17% active; in the data active = activation above about 17%;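 note: 0% = cells with vehicle only and 100% = full reference agonist response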
Starred values were filed as active, the others as inactive; . = no result given; ! = repeats disagree. Cut-off read from the data, not from the text of the source, unless noted: active = activation above about 18%; inactive = the rest.

SMILES	MOR-DOR ag-1	V-ATPase pHluor	OPRM1-OPRD1 inv	HTR5A inv ctr	HTR5A ag ctr	MIN6 prolif	MOR-DOR ag-2	HTR5A ag confirm
Cc1ccc(C(=O)CSc2nc(N)cc(=O)[nH]2)cc1	-2.6	-3.3	13.7	-12.6	-0.9	-3.6	.	.
C=CCn1c(SCC(=O)Nc2cc(C)c(Cl)cc2OC)nnc1-c1ccco1	-2.5	4.2	10.8	-9.1	3.3	-2.8	.	.
Cc1csc(Cn2c(CN(C)C)nc3ccccc3c2=O)n1	-1.3	0.5	7.8	4.9	-1.4	0.0	.	.
O=C(NCCc1c[nH]c2ccccc12)C(=O)Nc1cc2c3c(c1)CC(=O)N3CCC2	-0.2	6.4	1.1	-39.4	16.1*	0.8	31.3*	13.3
COc1cccc(-c2csc(N3CCN(C(=S)Nc4ccccc4)CC3)n2)c1	3.1	-0.4	-18.3	-51.6	22.2*	-1.2	-1.9	-6.8
COc1ccc2[nH]cc(CCNC(=O)Cc3ccc(Cl)cc3)c2c1	-1.0	5.1	4.6	-60.7	17.2*	-5.3	1.9	37.2*
CC(C)N(CCCNC(=O)c1nn(C)c2c1CS(=O)(=O)c1ccccc1-2)Cc1ccccc1	0.7	2.4	-3.3	12.9	2.0	-1.1	.	.
O=C(CN1CCCCC1)n1c2ccccc2c2ccccc21	2.4	-4.6	-11.7	-62.5	24.1*	1.8	12.9	3.6
O=C1[C@H](Cc2ccccc2)NCC=CC[C@@H](c2ccc(Cl)cc2)N1Cc1ccccc1	5.2	-1.4	-28.2	17.3	-6.8	.	.	.
CCCOc1ccccc1/C=C1\SC(N2CCCCC2)=NC1=O	-0.6	-1.1	2.7	-60.7	16.5*	-2.0	0.3	24.2*
COc1ccc(CC(=O)Nc2cccc(-c3nnc(-c4ccccc4)o3)c2)cc1OC	10.3	0.4	-58.0	-43.3	16.2*	.	-2.4	-3.7
CC(=O)c1ccc(N(CC(=O)NCC2CCCO2)C(=O)CCC(=O)Nc2cc(C)on2)cc1 (stereo not drawn)	1.8	-0.8	-11.2	-25.8	14.4*	-0.8	3.4	0.4
O=c1[nH]c2ccccc2cc1-c1nnn(-c2ccc(Cl)c(Cl)c2)n1	-3.8	1.0	20.6	-61.4	17.9*	-0.9	2.4	-2.5
Nc1ccn([C@@H]2O[C@H](CNCc3ccc(-c4cc(C(F)(F)F)ccc4Cl)o3)[C@@H](O)[C@H]2O)c(=O)n1	.	-1.1	.	.	.	.	.	.
O=Nc1[nH]c(=O)c(/C=C(\O)c2ccccc2)nc1NO	-0.8	-0.4	4.3	-5.9	1.5	-2.3	.	.
O=C(ONC1=NCCCCC1)c1ccc(Cl)cc1	14.3	-3.9	-71.8	-65.2	25.3*	-3.4	4.2	-0.4
COc1ccc(NC(=O)CSc2nnc(Cc3cccn3C)n2-c2ccc(C)cc2)cc1OC	-1.7	-3.2	8.9	-49.0	15.1*	1.6	2.7	3.1
O=c1[nH]c2ccccc2n1CCCN1CCN(C(c2ccccc2)c2ccccc2)CC1	.	.	.	.	.	-7.7	.	.
COc1ccc(Cl)cc1N(CC(=O)NCCSc1ccccn1)S(=O)(=O)c1ccccc1	1.0	1.2	-8.4	-49.1	16.5*	3.2	0.7	17.6*
Cc1cc(C(=O)NNC(=O)CCN2CCN(c3ccccc3)CC2)c2ccccc2n1	-2.5	0.6	12.7	-1.2	-3.0	-1.3	.	.
COc1ccc(Cc2nnc(SCC(=O)Nc3ccc(N4CCOCC4)cc3)n2C)cc1	-3.1	-1.2	16.4	-13.4	5.0	0.4	.	.
CCCOc1c(Cl)cc(C(=O)Nc2ccc3c(c2)OCO3)cc1OCC	9.5	-4.4	-55.9	-33.9	15.9*	-5.2	1.1	-4.2
COc1ccc(-c2csc(NCCc3nc4cc(C(=O)NCCCO)ccc4n3Cc3ccc(C)cc3)n2)cc1	-1.6	1.2	9.0	0.4	1.8	-0.3	.	.
CC(=O)NC(=S)Nc1ccc(NC(=O)COc2ccc(Cl)cc2Cl)cc1	8.2	3.3	-51.6	-32.7	26.9*	-1.3	0.0	-3.0
CC1CCCN(C(=O)CN2C(=O)C(C)Oc3ccccc32)C1 (stereo not drawn)	-1.2	-0.7	6.6	-18.5	6.9	-0.9	.	.
